The record followed here is paper PMC12820563, “FoxP3 forms a head-to-head dimer in vivo and stabilizes its multimerization on adjacent microsatellites”.

Whole data set: some 16,000 sequences, median “rpm ratio (pull-down/input)” near 0.5, cut for the highest 2% near 5.5. For the sample, the highest values were picked, then their nearest neighbours and some sequences at random.

In the assay the target is T1, MBP-FoxP3dN (Mus musculus, UniProt Q99JB6 188-423).
T1 sequence: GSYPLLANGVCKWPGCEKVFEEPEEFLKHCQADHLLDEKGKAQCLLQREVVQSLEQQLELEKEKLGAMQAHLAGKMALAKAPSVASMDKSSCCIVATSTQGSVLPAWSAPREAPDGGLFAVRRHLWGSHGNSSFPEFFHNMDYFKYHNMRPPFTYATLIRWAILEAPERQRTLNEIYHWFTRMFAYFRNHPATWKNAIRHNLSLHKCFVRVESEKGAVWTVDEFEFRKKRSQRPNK
The assay is described as follows: PD-seq (MBP pull-down with sequencing); 20 mM Tris-HCl pH 7.5, 100 mM NaCl, 1.5 mM MgCl2, 0.4 uM protein, 0.1 uM dsDNA library, 30 min, room temperature, amylose pull-down; high values mean tight binding. Particulars: protein: recombinant; tags: His6-MBP; chain copies: 2; dsDNA, one strand shown. The gist of the method:
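E. coli-expressed mouse FoxP3 or FoxP1 fragment, N-terminus removed and tagged with His6-MBP, was used at 0.4 µM against 0.1 µM of a Klenow-filled degenerate double-stranded DNA library. After 30 min at room temperature in Tris pH 7.5 buffer with NaCl and MgCl2, complexes were pulled down on amylose resin and washed three times. Binding is pull-down over input reads-per-million enrichment from pooled replicates of the proteinase K-released, PCR-barcoded, Illumina-sequenced DNA.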
On to “GATGATTGTTCTCCCAGCTGATGAATTCTTTTGGTCGAGTAAACAAATTTTCCTAATCTTTCTGTTCAAGCGCCATCTAC”, for which the binding signal is 0.31 RPM ratio (pull-down/input). As to “GATGATTGTTCTCCCAGCTGATGAATTACTTACATCGAGTAAACAAATTTTCCTAATCTTTCTGTTCAAGCGCCATCTAC”, the binding signal was 0.574 RPM ratio (pull-down/input).

Take “GATGATTGTTCTCCCAGCTGATGAATTCGAGCCATCGAGTAAACAAATTTTCCTAATCTTTCTGTTCAAGCGCCATCTAC”: the binding signal is 1.13 RPM ratio (pull-down/input). Then “GATGATTGTTCTCCCAGCTGATGAATTACGAAAGTCGAGTAAACAAATTTTCCTAATCTTTCTGTTCAAGCGCCATCTAC”, with 0.214 RPM ratio (pull-down/input); and “GATGATTGTTCTCCCAGCTGATGAATTGGCGGCCTCGAGTAAACAAATTTTCCTAATCTTTCTGTTCAAGCGCCATCTAC”, with 0.449 RPM ratio (pull-down/input); and “GATGATTGTTCTCCCAGCTGATGAATTTTATTGATCGAGTAAACAAATTTTCCTAATCTTTCTGTTCAAGCGCCATCTAC”, with 5.5 RPM ratio (pull-down/input). Turning to “GATGATTGTTCTCCCAGCTGATGAATTGCAGTGCTCGAGTAAACAAATTTTCCTAATCTTTCTGTTCAAGCGCCATCTAC”, the binding signal was 0.811 RPM ratio (pull-down/input). In the case of “GATGATTGTTCTCCCAGCTGATGAATTGCTTATTTCGAGTAAACAAATTTTCCTAATCTTTCTGTTCAAGCGCCATCTAC”, the binding signal is 2.46 RPM ratio (pull-down/input). For “GATGATTGTTCTCCCAGCTGATGAATTTGATGAGTCGAGTAAACAAATTTTCCTAATCTTTCTGTTCAAGCGCCATCTAC”, the binding signal was 0.974 RPM ratio (pull-down/input). As to “GATGATTGTTCTCCCAGCTGATGAATTGTGTTTGTCGAGTAAACAAATTTTCCTAATCTTTCTGTTCAAGCGCCATCTAC”, the binding signal was 8.45 RPM ratio (pull-down/input). Then “GATGATTGTTCTCCCAGCTGATGAATTCGCATCTTCGAGTAAACAAATTTTCCTAATCTTTCTGTTCAAGCGCCATCTAC”, with 5.81 RPM ratio (pull-down/input).

On to “GATGATTGTTCTCCCAGCTGATGAATTGTATATCTCGAGTAAACAAATTTTCCTAATCTTTCTGTTCAAGCGCCATCTAC”, for which the binding signal was 3.03 RPM ratio (pull-down/input).

As to “GATGATTGTTCTCCCAGCTGATGAATTTGCGGCATCGAGTAAACAAATTTTCCTAATCTTTCTGTTCAAGCGCCATCTAC”, the binding signal is 1.14 RPM ratio (pull-down/input). As to “GATGATTGTTCTCCCAGCTGATGAATTCTCTTGCTCGAGTAAACAAATTTTCCTAATCTTTCTGTTCAAGCGCCATCTAC”, the binding signal is 0.273 RPM ratio (pull-down/input).

Turning to “GATGATTGTTCTCCCAGCTGATGAATTGTTCCATTCGAGTAAACAAATTTTCCTAATCTTTCTGTTCAAGCGCCATCTAC”, the binding signal was 0.579 RPM ratio (pull-down/input). Then “GATGATTGTTCTCCCAGCTGATGAATTATATGCGTCGAGTAAACAAATTTTCCTAATCTTTCTGTTCAAGCGCCATCTAC”, with 1.07 RPM ratio (pull-down/input); and “GATGATTGTTCTCCCAGCTGATGAATTGCATCAATCGAGTAAACAAATTTTCCTAATCTTTCTGTTCAAGCGCCATCTAC”, with 3.31 RPM ratio (pull-down/input); and “GATGATTGTTCTCCCAGCTGATGAATTTCGGTGCTCGAGTAAACAAATTTTCCTAATCTTTCTGTTCAAGCGCCATCTAC”, with 0.541 RPM ratio (pull-down/input).

With “GATGATTGTTCTCCCAGCTGATGAATTTAGCCATTCGAGTAAACAAATTTTCCTAATCTTTCTGTTCAAGCGCCATCTAC”, the binding signal was 4.73 RPM ratio (pull-down/input). “GATGATTGTTCTCCCAGCTGATGAATTTTGCCTCTCGAGTAAACAAATTTTCCTAATCTTTCTGTTCAAGCGCCATCTAC”: the binding signal was 5.78 RPM ratio (pull-down/input). For the sequence “GATGATTGTTCTCCCAGCTGATGAATTCCAGCTGTCGAGTAAACAAATTTTCCTAATCTTTCTGTTCAAGCGCCATCTAC”, the binding signal was 0.355 RPM ratio (pull-down/input). Then “GATGATTGTTCTCCCAGCTGATGAATTGGGTTAGTCGAGTAAACAAATTTTCCTAATCTTTCTGTTCAAGCGCCATCTAC”, with 0.756 RPM ratio (pull-down/input); and “GATGATTGTTCTCCCAGCTGATGAATTAGACCAGTCGAGTAAACAAATTTTCCTAATCTTTCTGTTCAAGCGCCATCTAC”, with 0.233 RPM ratio (pull-down/input); and “GATGATTGTTCTCCCAGCTGATGAATTATGAATTTCGAGTAAACAAATTTTCCTAATCTTTCTGTTCAAGCGCCATCTAC”, with 1.57 RPM ratio (pull-down/input). Consider “GATGATTGTTCTCCCAGCTGATGAATTGCCATCTTCGAGTAAACAAATTTTCCTAATCTTTCTGTTCAAGCGCCATCTAC”, for which the binding signal is 1.07 RPM ratio (pull-down/input).

On to “GATGATTGTTCTCCCAGCTGATGAATTTCTCGCATCGAGTAAACAAATTTTCCTAATCTTTCTGTTCAAGCGCCATCTAC”, for which the binding signal was 0.861 RPM ratio (pull-down/input). As for “GATGATTGTTCTCCCAGCTGATGAATTCATCTCATCGAGTAAACAAATTTTCCTAATCTTTCTGTTCAAGCGCCATCTAC”, the binding signal was 0.393 RPM ratio (pull-down/input).

As to “GATGATTGTTCTCCCAGCTGATGAATTGTTTATCTCGAGTAAACAAATTTTCCTAATCTTTCTGTTCAAGCGCCATCTAC”, the binding signal was 6.57 RPM ratio (pull-down/input).

With “GATGATTGTTCTCCCAGCTGATGAATTGTGATGTTCGAGTAAACAAATTTTCCTAATCTTTCTGTTCAAGCGCCATCTAC”, the binding signal is 4.21 RPM ratio (pull-down/input). The result for “GATGATTGTTCTCCCAGCTGATGAATTTTGTCCGTCGAGTAAACAAATTTTCCTAATCTTTCTGTTCAAGCGCCATCTAC” reads 0.813 RPM ratio (pull-down/input); that for “GATGATTGTTCTCCCAGCTGATGAATTGTCCTTTTCGAGTAAACAAATTTTCCTAATCTTTCTGTTCAAGCGCCATCTAC”, 0.39 RPM ratio (pull-down/input).

“GATGATTGTTCTCCCAGCTGATGAATTTCTGTGATCGAGTAAACAAATTTTCCTAATCTTTCTGTTCAAGCGCCATCTAC”: the binding signal was 0.408 RPM ratio (pull-down/input). Then “GATGATTGTTCTCCCAGCTGATGAATTATGTGTATCGAGTAAACAAATTTTCCTAATCTTTCTGTTCAAGCGCCATCTAC”, with 5.73 RPM ratio (pull-down/input).
